Screening results as filed in PubChem.
Myeloid diff MLP: promotes myeloid progenitor differentiation. ER-HoxA9 myeloid progenitors, lysozyme-GFP differentiation, flow cytometry. calls only at 10 µM. 1% of 360,000 active. AID 624256;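 active = normalized GFP-positive differentiation at or above the plate's own cutoff, the solvent-only control mean plus 3 SD; inconclusive = no clear call, values can overlap the other calls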;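 also: cells exposed to compound for four days before flow analysis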
HNF4A DNA FP: change in binding of human HNF4 alpha to DNA | P41235 | HNF4a-FITC DNA binding, fluorescence polarization, 1 h | activity change, % at 10 µM | 0.3% of 360,000 active; in the data active = activity change above about 30%, passing the limit was not always enough
Target sequence (P41235 whole entry, looked up): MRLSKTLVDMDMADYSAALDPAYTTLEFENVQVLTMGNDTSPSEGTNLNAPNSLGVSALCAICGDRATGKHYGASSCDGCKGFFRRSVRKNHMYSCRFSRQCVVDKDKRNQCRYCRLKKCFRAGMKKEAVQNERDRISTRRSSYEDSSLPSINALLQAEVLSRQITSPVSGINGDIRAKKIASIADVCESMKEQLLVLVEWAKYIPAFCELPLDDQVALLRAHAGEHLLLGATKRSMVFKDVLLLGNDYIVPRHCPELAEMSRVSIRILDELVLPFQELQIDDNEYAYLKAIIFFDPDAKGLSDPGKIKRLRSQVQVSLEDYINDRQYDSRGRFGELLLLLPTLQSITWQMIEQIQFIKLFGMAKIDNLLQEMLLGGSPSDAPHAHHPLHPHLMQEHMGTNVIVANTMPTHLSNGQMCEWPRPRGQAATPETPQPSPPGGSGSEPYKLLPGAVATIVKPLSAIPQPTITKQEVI
Rpn11 inh: Rpn11 (human) deubiquitinase inhibition. O00487. human 26S proteasome, Ub4-pepOG fluorescence polarization; 20S core pre-blocked with epoxomicin. inhibition, % at 20 µM. 0.59% of 360,000 active;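 active = inhibition at 20 µM, scaled to each plate's controls, above about 33%, limit read from the data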
TPT1 inhibitor: inhibitors of Candida albicans tRNA 2'-phosphotransferase TPT1. recombinant caTPT1, FP RNA substrate dephosphorylation. inhibition, % at 5 µM. 0.81% of 300,000 active. AID 1962;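 active = inhibition above the mean of all tested compounds plus 3 SD, set per screening campaign, cut at about 24% in these data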;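 also: plate controls were DMSO alone for no effect and ferristatin control at 100 nM for full effect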
Rpn11 confirm: Rpn11 inhibition confirmation, single concentration; shares compounds with Rpn11 inh; 29% of 1,900 active; AID 602318; purified human 26S proteasome, Ub4-pepOG fluorescence polarization; proteasome pretreated with epoxomicin; inhibition, % at 20 µM
MMP-2 counter: blocks human MMP-2, flagging nonselective RPN11 hits | shares compounds with Rpn11 inh | AID 602330 | inhibition, % at 20 µM | recombinant MMP-2, FRET peptide cleavage fluorescence | 4% of 1,900 active;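 also: human MMP-2 activated beforehand with APMA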
Thrombin FP: thrombin (bovine) inhibition counter-screen. inhibition, % at 20 µM. AID 602333. shares compounds with Rpn11 inh. bovine thrombin cleavage of Ub4-pepOG, fluorescence polarization. 13% of 1,900 active;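 active = mean inhibition at least 40% at 20 µM, or signal 3 deviations below plate average, so some actives read negative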;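 also: plate controls were thrombin with DMSO for no effect and buffer wells lacking thrombin for full effect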
Myeloid diff CP1: compounds promoting myeloid differentiation; ER-HoxA9 myeloid progenitors, GFP/Mac1 double-positive flow; calls only; 2% of 2,300 active; shares compounds with Myeloid diff MLP;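 active = share of green or green-and-red cells above 9 and 9% in run 1 or 4 and 3% in run 2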
GFP autofluor: compound fluorescence in myeloid differentiation counter-screen; shares compounds with Myeloid diff MLP; ER-HoxA9 myeloid progenitors, no estrogen, GFP autofluorescence flow cytometry; vehicle wells 0%, positive control 100%; fluorescence response, % (no concentration beside the values); 7.4% of 2,300 active; AID 651707;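 active = over 5% cells positive for green fluorescent reporter, or over 2% positive for both it and APC stain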;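 also: range taken on the double positive population between DMSO and positive control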
HNF4a DNA conf: change in binding of human HNF4 alpha to DNA, retest; shares compounds with HNF4A DNA FP; HNF4A-FITC DNA binding, fluorescence polarization, 1 h; activity change, % at 12.5 µM; 99% of 210 active; call rule not given here
Active calls of the source: *; i = inactive; ? = inconclusive; nt = no result given; + = active, no number. Compounds with a hit are over-represented: about 2.1% of the library has one in this group of screens. Rule as the data show it, unless noted: active = inhibition above about 40%; inactive = the rest.

SMILES	Myeloid diff MLP	HNF4A DNA FP	Rpn11 inh	TPT1 inhibitor	Myeloid diff CP1	GFP autofluor	others
COc1ccc(-n2nnnc2C(c2cccc3ccccc23)N2CCC3(CC2)C(=O)NCN3c2ccccc2)cc1 (centres undefined)	i	0.3	0.1	nt	nt	nt
CC(C)CCNC(=O)c1cc(C(=O)c2cc(Br)ccc2O)cn(CCC(C)C)c1=O	i	7.0	45.4*	3.6	nt	nt	Rpn11 confirm=-10.0;MMP-2 counter=-17.3;Thrombin FP=-9.2
C[C@]12CCC(=O)C=C1CC[C@@H]1[C@@H]2CC[C@@]2(C)[C@H]1CC[C@]2(C)O	nt	1.8	5.0	nt	nt	nt
Cc1ccc(C(O)(C(=O)OC(C)C)C(O)c2ccccc2)cc1 (centres undefined)	i	2.0	nt	nt	nt	nt
C=C1C(=O)OC2CCN3CC=C(COC(=O)C(C)(O)C4(CO4)C1C)C23 (centres undefined)	i	-0.5	-2.3	nt	nt	nt
O=c1[nH]c(=S)[nH]c(O)c1N=Nc1ccc2c(c1)OCO2	i	42.0*	46.5*	9.8	nt	nt	Rpn11 confirm=17.2;MMP-2 counter=31.7;Thrombin FP=11.2;HNF4a DNA conf=45.7*
CCOC(=O)[C@]12Cc3cc4ccccc4cc3[C@H]1N(Cc1ccccc1)C(=O)c1ccccc12	i	2.5	nt	nt	nt	nt
Cc1ccc(CN2CCC3CCC(C3)C2)c(O)c1 (centres undefined)	i	1.7	-2.5	nt	nt	nt
CCOC(=O)C1=C(C)c2ccccc2OC1(C(=O)OCC)c1ccccc1 (centres undefined)	i	-4.1	3.7	nt	i	0.5
COC(=O)C1=C(c2cc3ccccc3s2)C[C@@H]2CC[C@H]1N2C(=O)NCC1CC1	i	-3.3	2.0	1.1	i	0.0
COc1ccc2[nH]c3c(c2c1)CCNC3	i	5.0	6.2	1.1	nt	nt
OCC[n+]1c2ccccc2nc2ccc(N3CCOCC3)cc21	+	0.4	4.4	-2.1	i	0.6
COc1ccc(N2C(=O)/C(=C/c3ccc(C)o3)C(=O)NC2=S)c(OC)c1	i	4.8	51.0*	19.3	nt	nt	Rpn11 confirm=9.4;MMP-2 counter=33.3;Thrombin FP=40.3*
O=c1[nH]c(=S)n(C2CC2)c(O)c1/C=N/Nc1ccccc1	i	0.9	-1.0	0.4	nt	nt
CCN(CC)CCCN=Cc1c(O)n(-c2cccc(C)c2C)c(=O)[nH]c1=O	+	2.8	3.9	4.5	i	0.4
Cc1ccc(-n2c(=O)[nH]c3ccccc3c2=O)cc1[N+](=O)[O-]	i	-1.0	7.2	nt	nt	nt
CC[C@H]1c2ccccc2[C@@H]2CC[C@H]1N2c1ccccc1	i	1.9	nt	nt	nt	nt
C[C@]12CCC3C(CC[C@H]4C[C@H](O)CC[C@]34C)C1C[C@H](O)[C@@H]2O (some centres undefined)	i	20.6	-0.6	nt	nt	nt
Cc1cc(N(CCCl)CCCl)ccc1/C=N/N=C(\N)c1cnccn1	i	-1.9	7.5	4.1	nt	nt
Cc1ccccc1-n1c(O)c(/C=C2/C(c3ccccc3)=Nc3ccccc32)c(=O)[nH]c1=O	?	2.8	41.2*	6.3	nt	nt	Rpn11 confirm=35.2;MMP-2 counter=10.2;Thrombin FP=25.4
COC(=O)NC(=C(Cl)Cl)P(=O)(c1ccccc1)c1ccccc1	+	0.9	-3.4	-2.0	i	0.0
Cc1nn(Cc2ccccc2)c(Cl)c1C(=O)OC(C)C(=O)Nc1ccc(F)cc1Cl (centres undefined)	i	-0.8	-4.3	-1.2	i	1.1
[N-]=[N+]=NC1C[C@H](n2ccc(=O)[nH]c2=O)O[C@@H]1CO (some centres undefined)	i	0.4	4.5	0.8	nt	nt
CC(N)Cc1c[nH]c2c1ccc1ccccc12 (centres undefined)	i	2.8	4.5	3.1	i	1.1
CCOC(=O)[C@]12Cc3cc(Cl)ccc3[C@H]1N(C1CCCCC1)C(=O)c1ccccc12	?	-4.3	nt	nt	nt	nt
SMILES	Myeloid diff MLP	HNF4A DNA FP	Rpn11 inh	TPT1 inhibitor	Myeloid diff CP1	GFP autofluor	others
COC(=O)[C@]1(C)C[C@H]1[C@H](NP(=O)(c1ccccc1)c1ccccc1)c1ccccc1	i	-0.7	-2.4	1.4	i	0.0
COC(=O)C1=C(c2c(C)noc2C)C[C@@H]2CC[C@H]1N2C(=O)NCCOc1ccc(OC)cc1	i	2.3	-3.2	nt	nt	nt
CCOP(=S)(OCC)c1ccc(N(C)C)cc1	+	0.8	7.0	-3.8	i	0.0
Fc1ccccc1N1CCN(Cc2ccc3c(c2)OCO3)CC1	i	-5.6	2.4	-1.5	i	0.3
CN1[C@@H]2CC[C@H]1CC(OC1c3ccccc3CCc3ccccc31)C2 (some centres undefined)	i	-2.5	-16.7	-5.3	nt	nt
O=C1NC(=O)C(=Cc2coc3ccccc3c2=O)C(=O)N1	i	-2.7	4.3	1.9	nt	nt
COC(=O)C1=C(c2ccc(Cl)c(C(F)(F)F)c2)C[C@@H]2CC[C@H]1N2C(=O)N1CCCC1	i	2.0	-4.3	nt	i	0.0
O=c1c2ccccc2nc(/C=C/c2ccc(O)cc2)n1-c1ccccc1O	i	3.0	38.7*	6.2	nt	nt	Rpn11 confirm=12.7;MMP-2 counter=-16.8;Thrombin FP=7.4
Cc1[nH]c2ccccc2c1CCN	i	-1.1	8.1	2.7	nt	nt
COc1ccc(OC(=O)N(C)C[C@@H]2OCc3ccccc3-c3c(n(C)c4ccccc34)C(=O)N([C@H](C)CO)C[C@@H]2C)cc1	i	3.5	1.8	nt	nt	nt
CCCNC(=O)N1[C@H]2CC[C@@H]1C(C(=O)OC)=C(c1ccc(Cl)c(C(F)(F)F)c1)C2	i	2.8	3.0	nt	i	0.6
COc1ccc(N2C(=O)/C(=C/c3ccc(OC)c(OC)c3)C(=O)NC2=S)cc1	i	-32.4	52.6*	nt	nt	nt	Rpn11 confirm=2.0;MMP-2 counter=8.4;Thrombin FP=6.6
Cc1ccc(NC(=O)CC[C@H]2O[C@@H](n3cnc4c(NC(=O)c5ccccc5)ncnc43)[C@H](O)[C@@H]2O)cc1C	i	0.9	-4.5	nt	nt	nt
CN(c1ccc(O)cc1)c1ccc([N+](=O)[O-])c2nonc12	+	11.3	13.9	nt	i	4.4
CCOC(=O)C1SC2(C(F)(F)F)CC1(O)c1c(C)cc(C)nc1O2 (centres undefined)	+	0.7	2.3	-3.8	i	0.3
O=c1[nH]c(=S)n(C2CC2)c(O)c1/C=N/Nc1cccc2ccccc12	i	2.0	-0.5	5.2	i	2.1
O=c1[nH]c(CN2CC=C(c3ccccc3)CC2)nc2cc(C(F)(F)F)ccc12	+	22.5	47.0*	19.5	nt	nt	Rpn11 confirm=9.0;MMP-2 counter=1.5;Thrombin FP=-8.0
CCOC(=O)c1ccccc1C(=O)OCC	i	-30.9	-52.4	-18.4	nt	nt
